Measured values: PubChem BioAssay (EPA / NIEHS)
Values joined by “and” are separate entries in the source; they are usually repeats but may differ in a detail not shown here. Identical values can stand only once. Active and inactive are the calls of the source. Rule for the calls: active = hit-call score of the fitted dose curve at least 0.9, where 1 is the maximum; inactive = score below 0.9.

read-out: Monokine induced gamma interferon (MIG), CXCL9 (gene 4283); test: BSK_BE3C_MIG: BioMAP Diversity Plus: BE3C Assay for Monokine induced gamma interferon (MIG) Biomarker Activity (AID 2283035); details: primary human bronchial epithelial cells; actives raise or lower the signal
Procedure: BSK_BE3C is a cell-based, multiplexed-readout assay that uses bronchial epithelial cell, a human lung primary cell, with measurements taken at 24 hours after chemical dosing in a 96-well plate.BSK_BE3C_MIG is an assay component measured in the BSK_BE3C assay. It measures MIG antibody related to regulation of gene expression using ELISA technology.Data from the assay component BSK_BE3C_MIG was analyzed into 1 assay endpoint. This assay endpoint, BSK_BE3C_MIG, was analyzed with bidirectional fitting relative to DMSO as the negative control and baseline of activity. Using a type of binding reporter, gain or loss-of-signal activity can be used to understand changes in the signaling as they relate to the gene CXCL9. Furthermore, this assay endpoint can be referred to as a primary readout, because this assay has produced multiple assay endpoints where this one serves a signaling function. To generalize the intended target to other relatable targets, this assay endpoint is annotated to the cytokine intended target family, where the subfamily is chemotactic factor.
The levels of cell surface (or secreted, indicated by the prefix "s") biomarker endpoints were measured by ELISA. Overt cytotoxicity to cells in confluent adherent cultures (all systems other than the BT system) was assessed by measuring total protein levels using sulforhodamine B (SRB) staining in parallel cultures at the time of biomarker measurements, indicated as SRB endpoints. For proliferation assays for adherent cell types, individual cell types are cultured at sub-confluence and relative cell numbers quantified by SRB staining at time points optimized for each system (48 h: 3C and CASM3C systems; 72 h: BT and HDF3CGF systems; 96 h: SAg system). SRB was performed by staining cells with 0.1% SRB after fixation with 10% TCA and reading wells at 560 nm.Viability and proliferation of PBMC (T cells) was quantified by Alamar Blue reduction for the SAg and BT systems. For PBMC viability (referred to as PBMC Cytotoxicity within the assay endpoint names), cells were plated (75,000/well in a 96-well plate) and then chemical samples added for 1 h before addition of activators, SEB and TSST-1 (20 ng/mL final concentration each). Cells were incubated for 90 h. Then, Alamar Blue (20 uL/well) (Invitrogen, Cat DAL1100) was added for 6 h, and the plates were read with a fluorescence microplate reader at 546/580 nm (excitation/emission). For PBMC proliferation, cells were plated and activated as above but incubated for only 16 h prior to addition of Alamar Blue. Plates were read after 6 h.

Q: Which outcome does the source give for `CCCCC(CC)C(=O)O` (stereo not given) here?
A: inactive

Q: Which AC50 does the source give for `CCCCCCCCCCCC` here?
A: 9 µM (active) and 9.5 µM (active)

Q: How did the outcome turn out when `O=P(O)(O)CCC(F)(F)C(F)(F)C(F)(F)C(F)(F)C(F)(F)C(F)(F)F` was run?
A: inactive

Q: How did the outcome turn out when `CC[N+](CC)(CC)Cc1ccccc1` was run?
A: inactive

Q: With `O=S(=O)(O)C(F)(F)C(F)(F)C(F)(F)C(F)(F)C(F)(F)C(F)(F)C(F)(F)C(F)(F)C(F)(F)C(F)(F)F` as the compound, how does the outcome read?
A: inactive

Q: With `N=C(N)c1ccc(OCCCCCOc2ccc(C(=N)N)cc2)cc1` as the compound, how does the outcome read?
A: inactive

Q: How did the outcome turn out when `Cc1ccc(C(=O)c2ccccc2)cc1` was run?
A: inactive

Q: How did the AC50 turn out when `O=C(O)C(F)(F)OC(F)(F)C(F)(F)OC(F)(F)C(F)(F)OC(F)(F)C(F)(F)C(F)(F)C(F)(F)F` was run?
A: 4.58 µM (active) and 4.77 µM (active)

Q: `Cc1ccc(N=Nc2c(O)ccc3ccccc23)c(C)c1` was tested. Which outcome did it give?
A: inactive

Q: `CCC(C)c1ccccc1O` (stereo not given) was tested. Which outcome did it give?
A: inactive

Q: How did the outcome turn out when `CN(C)CCOC(c1ccccc1)c1ccccc1` was run?
A: inactive

Q: With `COc1cc(OC)nc(NC(=O)NS(=O)(=O)Nc2ccccc2C(=O)N(C)C)n1` as the compound, how does the outcome read?
A: inactive

Q: Which outcome does the source give for `CN(CCO)S(=O)(=O)C(F)(F)C(F)(F)C(F)(F)C(F)(F)C(F)(F)C(F)(F)C(F)(F)C(F)(F)F` here?
A: inactive

Q: How did the outcome turn out when `Clc1ccc(Nc2nnc(Cc3ccncc3)c3ccccc23)cc1` was run?
A: inactive

Q: With `COC1=CC(=O)C[C@@H](C)[C@]12Oc1c(Cl)c(OC)cc(OC)c1C2=O` as the compound, how does the outcome read?
A: inactive

Q: Which AC50 does the source give for `CCCCCc1ccc(O)cc1` here?
A: 32.8 µM (active)

Q: For `O=C(O)CCC(F)(F)C(F)(F)C(F)(F)C(F)(F)C(F)(F)F`, which outcome is on record?
A: inactive

Q: Which outcome does the source give for `CC(=O)Nc1ccc(O)cc1` here?
A: inactive

Q: For `OCCN1CN(CCO)CN(CCO)C1`, which outcome is on record?
A: inactive

Q: For `OCC(F)(F)C(F)(F)C(F)(F)C(F)(F)C(F)(F)C(F)(F)C(F)(F)C(F)(F)C(F)(F)C(F)(F)C(F)(F)F`, which outcome is on record?
A: inactive

Q: For `C[C@]12CC[C@@H]3c4ccc(O)cc4CC[C@H]3[C@@H]1C[C@@H](O)[C@@H]2O`, which outcome is on record?
A: inactive

Q: For `COc1cccc(O)c1`, which outcome is on record?
A: inactive

Q: For `CC1=NN(c2ccccc2)C(=O)C1`, which outcome is on record?
A: inactive

Q: With `C=COC(=O)C(C)(C)CCCCCC` as the compound, how does the outcome read?
A: inactive

Q: For `C=CC(C)(CCC=C(C)C)OC(C)=O` (stereo not given), which outcome is on record?
A: inactive

Q: How did the AC50 turn out when `CN(C)c1ccc(C(=C2C=CC(=[N+](C)C)C=C2)c2ccccc2)cc1` was run?
A: 0.561 µM (active)

Q: For `COCN(COC)c1nc(N(COC)COC)nc(N(COC)COC)n1`, which outcome is on record?
A: inactive

Q: How did the AC50 turn out when `Cc1[nH]nc2c1N=C(c1ccccc1Cl)c1cc([N+](=O)[O-])ccc1N2` was run?
A: 19.3 µM (active)

Q: `OCC(CO)(CBr)CBr` was tested. Which outcome did it give?
A: inactive

Q: With `CCCCCCCCCCCCCCC` as the compound, how does the outcome read?
A: inactive

Q: With `O=C1OC2(c3ccccc31)c1cc(I)c(O)c(I)c1Oc1c2cc(I)c(O)c1I` as the compound, how does the AC50 read?
A: 19.9 µM (active)

Q: With `O=P(O)(O)CCC(F)(F)C(F)(F)C(F)(F)C(F)(F)C(F)(F)C(F)(F)C(F)(F)C(F)(F)F` as the compound, how does the outcome read?
A: inactive

Q: `Oc1c(Cl)cc(Cl)cc1Sc1cc(Cl)cc(Cl)c1O` was tested. Which AC50 did it give?
A: 6.66 µM (active) and 7.75 µM (active)

Q: `Oc1cc2ccccc2cc1O` was tested. Which outcome did it give?
A: inactive

Q: With `O=C(NCc1ncc(C(F)(F)F)cc1Cl)c1c(Cl)cccc1Cl` as the compound, how does the outcome read?
A: inactive

Q: `CCCCCCCCCCCCOS(=O)(=O)O` was tested. Which AC50 did it give?
A: 26.4 µM (active)

Q: With `CCOC(=O)CN[C@@H](C(=O)N1CC[C@H]1C(=O)NCc1ccc(/C(N)=N/O)cc1)C1CCCCC1` as the compound, how does the outcome read?
A: inactive

Q: With `C=CC(=C)CC/C=C(\C)CCC=C(C)C` as the compound, how does the outcome read?
A: inactive

Q: `CC(C)(C)c1ccc(O)c(O)c1` was tested. Which outcome did it give?
A: inactive

Q: `O=C(CCCN1CCC(O)(c2ccc(Cl)cc2)CC1)c1ccc(F)cc1` was tested. Which outcome did it give?
A: inactive
